Data reported in PubChem BioAssay (NCI).
This is part of a sample that, as a whole, favours compounds with a hit. Of some 83,000 tested, about 20% had one in any assay.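 The endpoint reported here, percent growth, reads 100 for growth as untreated, 0 for no net growth and -100 for all cells dead.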 The source made the active and inactive calls. Rule for the calls: active = growth percent below 10; inactive = the rest.

How the values were obtained:
Test in all cases: NCI-60 one-dose screen, 48 h (100 = growth as untreated, 0 = no growth, -100 = all killed)
Settings in all cases: 10 µM unless noted
DU-145 prostate = system: DU-145 prostate
K-562 leukemia = system: K-562 leukemia
MALME-3M melanoma = system: MALME-3M melanoma
MDA-MB-231 breast = system: MDA-MB-231 breast
RXF 393 renal = system: RXF 393 renal
SF-268 CNS = system: SF-268 CNS
SF-295 CNS = system: SF-295 CNS
SF-539 CNS = system: SF-539 CNS
UACC-257 melanoma = system: UACC-257 melanoma
M14 melanoma = system: M14 melanoma
HCT-15 colon = system: HCT-15 colon
HT29 colon = system: HT29 colon
SNB-75 CNS = system: SNB-75 CNS
SNB-19 CNS = system: SNB-19 CNS
U251 CNS = system: U251 CNS
PC-3 prostate = system: PC-3 prostate
SK-MEL-5 melanoma = system: SK-MEL-5 melanoma
UACC-62 melanoma = system: UACC-62 melanoma
LOX IMVI melanoma = system: LOX IMVI melanoma
SK-MEL-28 melanoma = system: SK-MEL-28 melanoma

Measured: growth

Cc1ccc(-c2nc3c(c(-c4ccccc4)nn3-c3ccccc3)c(-c3ccc(O)cc3)c2C#N)cc1
inactive: DU-145 prostate 60.5% | K-562 leukemia 22.3% | MALME-3M melanoma 75.1% | MDA-MB-231 breast 45.9% | SF-268 CNS 60.2% | SF-539 CNS 15.2% | UACC-257 melanoma 93.9% | M14 melanoma 60.3% | HCT-15 colon 28.8% | HT29 colon 107% | SNB-75 CNS 40.5% | SNB-19 CNS 69.1% | U251 CNS 41.6% | PC-3 prostate 34.3% | SK-MEL-5 melanoma 77.6% | UACC-62 melanoma 63.7% | LOX IMVI melanoma 12.2% | SK-MEL-28 melanoma 67.1%
active: RXF 393 renal -10.4% | SF-295 CNS -20.9%

CN1C(=O)N(C)C2Nn3c(s/c(=C\c4ccccc4)c3=O)=NC21 (stereo not given)
inactive: DU-145 prostate 106% | K-562 leukemia 92.8% | MALME-3M melanoma 101% | MDA-MB-231 breast 98.1% | RXF 393 renal 106% | SF-268 CNS 93.9% | SF-295 CNS 104% | SF-539 CNS 100% | UACC-257 melanoma 94.1% | M14 melanoma 97.8% | HCT-15 colon 93.1% | HT29 colon 106% | SNB-75 CNS 71.4% | SNB-19 CNS 95.6% | U251 CNS 96.2% | PC-3 prostate 101% | SK-MEL-5 melanoma 101% | UACC-62 melanoma 90.9% | LOX IMVI melanoma 92.6% | SK-MEL-28 melanoma 105%

O=C(Nc1ccc(I)cc1F)c1cc(I)ccc1O
active: K-562 leukemia 7.64% | MALME-3M melanoma -26.9% | MDA-MB-231 breast -34.7% | RXF 393 renal -9.34% | SF-295 CNS -34% | SF-539 CNS 9.88% | UACC-257 melanoma -17% | M14 melanoma 5.74% | HCT-15 colon 4.84% | SNB-75 CNS 1.71% | PC-3 prostate 7.79% | SK-MEL-5 melanoma -95.8% | UACC-62 melanoma -24.1% | LOX IMVI melanoma 8.01% | SK-MEL-28 melanoma 5.11%
inactive: DU-145 prostate 21.2% | SF-268 CNS 13.6% | HT29 colon 78.7% | SNB-19 CNS 17.5% | U251 CNS 16.1%

Cc1ccc(-c2nc(N3CCN(CC(=O)Nc4ccc(Cl)c(C(F)(F)F)c4)CC3)c3ccccc3n2)cc1
inactive: DU-145 prostate 105% | K-562 leukemia 69% | MALME-3M melanoma 106% | MDA-MB-231 breast 90.7% | RXF 393 renal 80.5% | SF-268 CNS 81.6% | SF-295 CNS 104% | SF-539 CNS 95.9% | UACC-257 melanoma 94.5% | M14 melanoma 95.7% | HCT-15 colon 79.1% | HT29 colon 89.8% | SNB-75 CNS 81.2% | SNB-19 CNS 98.8% | U251 CNS 93.2% | PC-3 prostate 79.1% | SK-MEL-5 melanoma 103% | UACC-62 melanoma 83% | LOX IMVI melanoma 92.1% | SK-MEL-28 melanoma 105%

COc1cc(C(=O)c2cc(C)c3[nH]c4ccc(C)cc4c3c2C)cc(OC)c1OC
active: DU-145 prostate 1.16% | SF-539 CNS 0.519% | HCT-15 colon 8.81% | SK-MEL-5 melanoma -42.3%
inactive: K-562 leukemia 11.5% | MALME-3M melanoma 34.3% | MDA-MB-231 breast 27.6% | RXF 393 renal 36.8% | SF-268 CNS 29.3% | SF-295 CNS 11.7% | UACC-257 melanoma 68.8% | M14 melanoma 23.7% | HT29 colon 10.6% | SNB-75 CNS 39.7% | SNB-19 CNS 52.2% | U251 CNS 19.2% | PC-3 prostate 23.4% | UACC-62 melanoma 62.7% | LOX IMVI melanoma 10.9% | SK-MEL-28 melanoma 57.1%

Cc1oc2nc[nH]c(=O)c2c1C(=O)/C=C/c1ccc(Br)cc1
inactive: K-562 leukemia 10.8% | MALME-3M melanoma 24.5% | MDA-MB-231 breast 16.1% | SF-295 CNS 14.2% | UACC-257 melanoma 32.7% | M14 melanoma 15.4% | HT29 colon 15.3% | SNB-19 CNS 23.5% | U251 CNS 12% | PC-3 prostate 25.5% | UACC-62 melanoma 13.2% | SK-MEL-28 melanoma 23.9%
active: DU-145 prostate 5.67% | RXF 393 renal 4.34% | SF-268 CNS 5.39% | SF-539 CNS -9.63% | HCT-15 colon -27.4% | SNB-75 CNS -2.44% | SK-MEL-5 melanoma 8.55% | LOX IMVI melanoma -90.6%

CCCCn1c(=O)c(-c2cc(-c3ccc(Cl)cc3)nc(-c3ccc(Cl)cc3)c2)cc2cc(Cl)ccc21
inactive: DU-145 prostate 112% | K-562 leukemia 102% | MALME-3M melanoma 104% | MDA-MB-231 breast 84.6% | RXF 393 renal 118% | SF-268 CNS 98.4% | SF-295 CNS 103% | SF-539 CNS 103% | UACC-257 melanoma 96.1% | M14 melanoma 101% | HCT-15 colon 97.8% | HT29 colon 101% | SNB-75 CNS 95.4% | SNB-19 CNS 96% | U251 CNS 105% | PC-3 prostate 98.4% | SK-MEL-5 melanoma 107% | UACC-62 melanoma 88.5% | LOX IMVI melanoma 99.9% | SK-MEL-28 melanoma 104%

O=C1c2cccc3cccc(c23)C(=O)N1Nc1nc(NC2CCCCC2)nc(N2CCOCC2)n1
inactive: DU-145 prostate 108% | K-562 leukemia 88.9% | MALME-3M melanoma 90.1% | MDA-MB-231 breast 82.9% | RXF 393 renal 109% | SF-268 CNS 99.7% | SF-295 CNS 105% | SF-539 CNS 98.4% | UACC-257 melanoma 100% | M14 melanoma 95.4% | HCT-15 colon 93.1% | HT29 colon 107% | SNB-75 CNS 88.9% | SNB-19 CNS 91% | U251 CNS 97.5% | PC-3 prostate 98.2% | SK-MEL-5 melanoma 92.7% | UACC-62 melanoma 89.1% | LOX IMVI melanoma 91.1% | SK-MEL-28 melanoma 101%
